Here are results for 79 molecules from PubChem BioAssay AID488977 (Johns Hopkins Ion Channel Center, 2010).

Each structure is given as a SMILES string. In all, about 310,000 compounds went through this assay and about 1,500 (0.48%) were called active.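 How the source made its calls: active means initial fluorescence not abnormally high and integrated response B-score, plate-corrected, over 3 SD above library mean; inactive means the rest.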 Only a selection was taken, and actives are over-represented in it overall. Some structures have more than one record in an assay (separate samples or runs), and their calls can disagree.

The target in the test is High affinity choline transporter 1 (Homo sapiens) (UniProt Q9GZV3). The test is described as follows: allosteric activators of human choline transporter – cell-based, membrane potential dye, choline EC20, primary screen (AID 488977). Particulars: CHT-expressing cells, at 10 µM, LV-AA mutant CHT in HEK293 cells; stronger effect = higher value.
Sequence of High affinity choline transporter 1 (Homo sapiens) (Q9GZV3 whole entry, looked up): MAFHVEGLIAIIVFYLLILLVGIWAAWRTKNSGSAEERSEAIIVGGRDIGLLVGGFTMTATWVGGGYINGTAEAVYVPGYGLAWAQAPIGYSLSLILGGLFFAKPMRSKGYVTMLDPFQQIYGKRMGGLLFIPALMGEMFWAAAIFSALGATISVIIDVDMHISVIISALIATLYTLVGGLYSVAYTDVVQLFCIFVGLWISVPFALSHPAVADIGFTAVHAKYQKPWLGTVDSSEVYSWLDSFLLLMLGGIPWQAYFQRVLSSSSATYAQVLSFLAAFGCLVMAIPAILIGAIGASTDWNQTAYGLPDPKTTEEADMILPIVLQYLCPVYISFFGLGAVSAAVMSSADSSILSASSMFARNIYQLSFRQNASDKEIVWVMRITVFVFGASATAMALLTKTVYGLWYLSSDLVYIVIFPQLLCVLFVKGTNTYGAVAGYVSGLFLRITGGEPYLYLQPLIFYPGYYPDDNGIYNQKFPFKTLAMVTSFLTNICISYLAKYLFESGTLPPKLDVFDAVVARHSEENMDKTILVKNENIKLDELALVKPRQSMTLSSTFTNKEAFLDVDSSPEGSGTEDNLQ
Consider `Cc1ccc(S(=O)(=O)N2CCC(C(=O)NCCC3=CCCCC3)CC2)cc1C`, for which the B-score entry is “inactive”.

On to `CCOc1ccc(C2c3[nH]c4ccccc4c3CCN2Cc2cccn2-c2ncccn2)cc1` (stereo not given), for which the B-score is 6.79 (active).

Regarding `CCN1C(=S)N[C@@H](CCc2ccccc2)[C@H](C(=O)OC)[C@H]1C`, the B-score result was “inactive”.

As to `C#CCOCCOCCOCCNc1nc(N2CCN(C(=O)CCCCCCCCCCNC(=O)Cn3cc(CCCCCN)nn3)CC2)nc(N2CCN(C(=O)CCCCCCCCCCNC(=O)[C@H](CO)n3cc(CCCSC)nn3)CC2)n1`, the B-score entry is “inactive”.

For `CS(=O)(=O)N(CC(O)Cn1c2ccccc2c2ccccc21)c1cccc2ccccc12` (stereo not given), the B-score entry was “inactive”.

Take `CCN1C(=O)[C@H]2[C@@H](c3ccc(-c4ccc(F)cc4)cc3)N[C@@](Cc3ccccc3)(C(=O)OC)[C@H]2C1=O`: the B-score result is “inactive”.

Take `Cc1ccc(-c2c[n+](CC(=O)Nc3ccccc3)c3n2CCC3)cc1`: the B-score result was “inactive”.

With `C=CCNc1nnc(C)c2ccccc12`, the B-score is 7.04 (active).

For `Cc1ccc(C(=O)NC2CCCC(C)C2C)cc1S(=O)(=O)N1CCCCC1` (stereo not given), the B-score result was “inactive”.

On to `CCCCCN(C(=O)CCC(=O)OCCOc1ccc(OC)cc1)c1c(N)n(CCCC)c(=O)[nH]c1=O`, for which the B-score entry is “inactive”.

For `O=C1N[C@@H](Cc2ccccc2)C(=O)N2[C@H]1C[C@]1(Br)c3ccccc3N(S(=O)(=O)c3ccccc3)[C@H]21`, the B-score result is “inactive”.

`c1ccc2c(C[n+]3csc4ccccc43)cccc2c1`: the B-score result is “inactive”.

For `CCCCn1c(N)c(N(CC(C)C)C(=O)c2ccc(Br)o2)c(=O)[nH]c1=O`, the B-score result is “inactive”.

Regarding `NC(N)=Nc1nc(-c2ccccc2)c2cc(Cl)ccc2n1`, the B-score entry was “inactive”.

For the molecule `Cc1ccccc1C(=O)NCC(c1ccco1)N1CCc2ccccc21` (stereo not given), the B-score is 7.63 (active).

For the molecule `C=CCNc1nnc(SCC(=O)N2CCCCC2)c2ccccc12`, the B-score result was “inactive”.

As for `COc1cc(OC)c(NC(=O)c2ccc(Br)o2)cc1Cl`, the B-score entry was “inactive”.

In the case of `CN1CCN(c2nc3c(c(=O)[nH]c(=O)n3C)n2Cc2cccc3ccccc23)CC1`, the B-score entry is “inactive”.

As for `CCN1CCN(c2c(Cl)cccc2NC(=O)c2ccc(Br)o2)CC1`, the B-score was 8.41 (active).

Regarding `Cc1ccc(Oc2nc(-c3ccccn3)nc3ccccc23)cc1`, the B-score entry is “inactive”.

For the molecule `CCc1ccc(Nc2n[n+](-c3ccccc3)c(-c3cccc(Cl)c3Cl)s2)cc1`, the B-score result is “inactive”.

Turning to `CN(C(=O)c1cc2c(=O)n3ccccc3nc2s1)C1CCCCC1`, the B-score result was “inactive”.

With `N#Cc1ccc(/C=C2\CCn3c2nc2cc(C(=O)O)ccc2c3=O)cc1`, the B-score is 6.78 (active).

Take `O=S(=O)(O)Oc1c[nH]c2ccccc12`: the B-score result is “inactive”.

Take `CCC(C)(C)NC(=O)c1cc([N+](=O)[O-])ccc1N1CCCCC1`: the B-score result was “inactive”.

As to `O=C(C[n+]1cc(-c2ccc(Cl)c(Cl)c2)n2c1CCC2)c1cccs1`, the B-score entry was “inactive”.

Take `COc1ccc(/C=C2\SC(=S)N(CCCC(=O)NC3CCCC3)C2=O)cc1OC`: the B-score entry is “inactive”.

As for `Cc1c(CCOC(=O)CC23CC4CC(CC(C)(C4)C2)C3)sc[n+]1Cc1ccc([N+](=O)[O-])cc1`, the B-score is 8.47 (active).

Turning to `COc1cc(C(=O)N(C)Cc2cccc(OC)c2OC)ccc1OCC(=O)Nc1cccc(C(F)(F)F)c1`, the B-score result is “inactive”.

Consider `CCOC(=O)c1cnc2sccn2c1=O`, for which the B-score result is “inactive”.

Take `CCOCCCNc1nc(-c2ccccc2)nc2ccccc12`: the B-score entry was “inactive”.

For `N=c1c2c3c(sc2ncn1CCCN1CCOCC1)CCCCC3`, the B-score was 6.58 (active).

For the molecule `COc1ccccc1CCC(=O)NNC(=O)c1ccncc1`, the B-score result was “inactive”.

For `CCN1C(=O)[C@@H]2[C@@H](c3ccc(-c4ccc(OC)cc4)c(OC)c3)N3CCC[C@@]3(C(=O)OC)[C@@H]2C1=O`, the B-score result is “inactive”.

Turning to `COc1ccc(Cl)cc1NC(=O)CN(C)C(=O)c1cc2ccccc2cc1OC`, the B-score result is “inactive”.

In the case of `Cn1c(=O)n(C)c2cc(C(=O)Nc3ccc(Br)cc3)ccc21`, the B-score result is “inactive”.

As to `CCC(=O)c1ccc(N2CCN(C(=O)c3cc([N+](=O)[O-])ccc3F)CC2)c(F)c1`, the B-score result is “inactive”.

With `CCOC(=O)[C@H]1[C@H]2COc3ccc(Cl)cc3[C@@H]2N2C(=O)c3cc(C)ccc3NC(=O)[C@@]12C`, the B-score result was “inactive”.

For `COc1cc2c(cc1OC)C(Nc1ccc(S(N)(=O)=O)cc1)=NC(C)(C)C2`, the B-score is 9.17 (active).

As for `O=C(CSc1nnc(-c2ccccc2)o1)N1CCOCC1`, the B-score result was “inactive”.

In the case of `CCN(CC(=O)Nc1cccc(S(=O)(=O)N2CCCCC2)c1)Cc1ccccc1`, the B-score entry was “inactive”.

For `O=C(Cc1ccc(S(=O)(=O)N2CCOCC2)s1)N1CCN(c2ccc(C(F)(F)F)cc2[N+](=O)[O-])CC1`, the B-score result is “inactive”.

Consider `Cc1cc(O)c(Sc2ccccc2)c(=O)o1`, for which the B-score result is “inactive”.

Consider `Cc1c(NC(=O)C(C)OC(=O)c2c3c(nc4ccccc24)CCC(C)C3)c(=O)n(-c2ccccc2)n1C` (stereo not given), for which the B-score entry is “inactive”.

With `COc1ccccc1C1C2=C(COC2=O)Nc2cc3c(cc21)OCO3` (stereo not given), the B-score entry was “inactive”.

For the molecule `O=C(NCCCc1ccccc1)C(=O)NCC1OCCN1S(=O)(=O)c1ccccc1` (stereo not given), the B-score entry is “inactive”.

Turning to `Cc1ccc(-n2c(C)cc(/C=N\NC(=O)CC(=O)NC(C)C)c2C)cc1`, the B-score is 11.1 (active).

In the case of `CN(C)/C=C/C(=O)c1cnc2sccn2c1=O`, the B-score is 6.34 (active).

`CCN1C(=O)[C@H]2[C@@H](c3ccc(-c4ccc(OC)cc4)cc3)N[C@@](Cc3ccccc3)(C(=O)OC)[C@H]2C1=O`: the B-score entry was “inactive”.

Consider `O=C(O)c1ccc2c(=O)n3c(nc2c1)/C(=C/c1ccc(Cl)c([N+](=O)[O-])c1)CC3`, for which the B-score result was “inactive”.

With `CCCC(=O)Nc1ccc(Cl)c(NC(=O)c2ccc(Br)o2)c1`, the B-score result was “inactive”.

As for `CCCCn1c(N)c(N(CC(C)C)C(=O)c2ccc(-n3c(C)ccc3C)cc2)c(=O)[nH]c1=O`, the B-score entry was “inactive”.

Turning to `CC(C)c1ccc(S(=O)(=O)N2CCN(C(=O)CN3C(=O)NC(C)(c4ccccc4)C3=O)CC2)cc1` (stereo not given), the B-score result was “inactive”.

Take `Cc1ccc(C(=O)C[n+]2cc(-c3ccccc3)n3c2CCCCC3)cc1`: the B-score is 7.44 (active) and the call was inactive.

With `Cc1ccc(NC(=O)c2cnc(SCC(=O)NCC3CCCO3)n(C)c2=O)cc1` (stereo not given), the B-score result was “inactive”.

In the case of `Fc1ccccc1COc1cccc2cccnc12`, the B-score entry is “inactive”.

Regarding `COc1cccc(CNC(=O)C(=O)NCCC2CCCCN2S(=O)(=O)c2ccc(C)cc2)c1` (stereo not given), the B-score result is “inactive”.

As to `CC(OC(=O)CCCc1c[nH]c2ccccc12)C(=O)Nc1ccc(S(N)(=O)=O)cc1` (stereo not given), the B-score result is “inactive”.

As for `O=C(Nc1ccc(S(=O)(=O)N2CCCCC2)cc1)C1CCN(C(=O)c2ccc(F)cc2)CC1`, the B-score result was “inactive”.

`O=C(COC(=O)Cc1c[nH]c2ccccc12)NCCc1ccccc1`: the B-score entry was “inactive”.

Regarding `O=C(C1CCCO1)N1CCC(c2nc3ccccc3[nH]2)CC1` (stereo not given), the B-score result was “inactive”.

Turning to `COC(=O)c1cc2nc(-c3ccccc3)cc(C(F)(F)F)n2n1`, the B-score result was “inactive”.

As for `CCOc1ccc(C2c3[nH]c4ccccc4c3CCN2Cc2cn(CC)nc2C)cc1` (stereo not given), the B-score entry is “inactive”.

With `COc1ccc(/C=N/NC(=O)c2cc(-c3cccc(C)c3)nc3ccccc23)cc1O`, the B-score entry was “inactive”.

As for `Cc1nc2ccccc2c(=O)n1Cc1ccc([N+](=O)[O-])cc1`, the B-score entry was “inactive”.

For `Cn1c(=NC(=O)c2cnccn2)sc2ccccc21`, the B-score is 7.8 (active).

As for `COc1ccc2c(c1)[C@H]1[C@H](CO2)[C@H](c2ccccc2)[C@]2(C)C(=O)Nc3cc(F)c(F)cc3C(=O)N12`, the B-score result was “inactive”.

With `CCN1/C(=C\c2ccc3ccccc3[n+]2CC)Sc2cc(C)ccc21`, the B-score entry is “inactive”.

For `Cc1sc2ncnc(N3CCC(C(=O)NNC(=O)c4ccc(F)cc4)CC3)c2c1C`, the B-score result was “inactive”.

On to `COc1cc2nc(N3CCN(C(=O)[C@@H]4CCCO4)CC3)nc(N)c2cc1OC`, for which the B-score is 8.15 (active).

Regarding `COc1ccccc1-c1nnc(-c2ccc(F)cc2)o1`, the B-score entry is “inactive”.

Turning to `O=C1CCCCC1Sc1ccc(Cl)cc1[N+](=O)[O-]` (stereo not given), the B-score result was “inactive”.

On to `Cc1onc(-c2ccccc2Cl)c1C(=O)OCc1nnc(-c2ccccc2)o1`, for which the B-score result was “inactive”.

Turning to `C#CCOCCOCCOCCNc1nc(N2CCN(C(=O)CCCCCCCCCCNC(=O)[C@H]([C@@H](C)CC)n3cc(CCCCN=C(N)N)nn3)CC2)nc(N2CCN(C(=O)CCCCCCCCCCNC(=O)[C@H](CO)n3cc(CCCSC)nn3)CC2)n1`, the B-score entry was “inactive”.

As to `Cc1nnc(C)c2c(C)n(N)c(C)c12`, the B-score was 9.77 (active).

Regarding `Cc1cc2c(cc1C)[n+](C)cn2CC(O)COCC1CC=CCC1` (stereo not given), the B-score was 12.6 (active).

In the case of `COC(=O)c1sc(C(F)(F)F)c(-c2ccccc2)c1S(=O)(=O)N(C)C`, the B-score is 9.76 (active).

On to `O=C(NCc1ccccn1)c1cnc2sccn2c1=O`, for which the B-score entry is “inactive”.

Turning to `CCCn1c(C)cc(-c2csc(NC(=O)CCc3nc4ccccc4c(=O)[nH]3)n2)c1C`, the B-score result was “inactive”.
